Values joined by “and” are separate entries in the source; they are usually repeats but may differ in a detail not shown here. Equal values may be shown once. Records with an inconclusive call do not appear. Unmarked numbers belong to inactive results. Active and inactive are the calls of the source. Unless noted, calls follow the shape of the dose curve; as a rule, active = well fitted curve in the direction sought with a large enough effect; inconclusive = small, poorly fitted or top-dose-only effect, or another doubt; inactive = no such curve, though single readings can be large; an effect the other way counts as inactive or inconclusive.

Assay [1] concerns the target Cellular tumor antigen p53 (Homo sapiens) (UniProt P04637). Put plainly: Primary qHTS for small molecule compounds that upregulate eGFP-tagged delta133p53alpha (in N-terminal) cells. (AID 2060322). Also: nearly all actives have a fitted effect of over 75% in size. Also: potency is read from the fitted curve at half-maximal effect.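 As to activation: cells pre-induced with doxycycline then dosed without doxycycline; series mostly up to about 56 µM; 0% = DMSO vehicle and 100% = reference activator.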 The note with it: NCI-H358 eGFP-delta133p53alpha fluorescence, 24 h; activation: stronger effect = higher value. The procedure, abridged: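 NCI-H358 cells pre-induced 24 h with 10 ng/ml doxycycline for eGFP-delta133p53alpha, plated dox-free and exposed 24 h at 37C to titrated compounds. Fixed, Hoechst-stained; gated GFP peak intensity by laser scanning cytometry, normalized to DMSO (0%) and 57.5 uM 5-azacytidine (100%).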

Assay [2] is described as follows: BET inhibitor-based combinations targeting novel dependencies in MECOM-rearranged (r) AML: SET-2 cell line (AID 2202231). Also: nearly all actives have a fitted effect of over 35% in size. Also: potency is read from the fitted curve at half-maximal effect.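 As to viability: plate controls were DMSO treated cells for no effect and wells without cells for full effect.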 As to conditions: SET-2 AML cells viability, CellTiter-Glo luminescence, 48 h; viability: stronger effect = lower value, concentration not given here. The procedure, abridged:
(§1)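 Cells were plated at 500 per well and exposed to an 11-point dose series of each drug for 48 hr. Viability was measured by CellTiter-Glo luminescence, normalized to DMSO and empty-well controls, and summarized as AUC and per-cell-line Z-AUC.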

Assay [3] is described as follows: BET inhibitor-based combinations targeting novel dependencies in MECOM-rearranged (r) AML: MV-4-11 cell line (AID 2202233). Also: nearly all actives have a fitted effect of over 45% in size. Also: potency is read from the fitted curve at half-maximal effect. The procedure, abridged: (§2)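 Activity is given as area under the curve and as Z-AUC, mean-centred within each cell line. It comes from 11-point dose curves normalized to DMSO and empty wells. CellTiter-Glo luminescence was read after 48 hr drug exposure of 500 cells/well.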

A short description of assay [4]: BET inhibitor-based combinations targeting novel dependencies in MECOM-rearranged (r) AML: UCSD-AML1 cell line (AID 2202235). Also: nearly all actives have a fitted effect of over 40% in size. Also: potency is read from the fitted curve at half-maximal effect. The procedure, abridged: as §2
Assay [5] can be described thus: BET inhibitor-based combinations targeting novel dependencies in MECOM-rearranged (r) AML: AML-191 cell line (AID 2202236; also: nearly all actives have a fitted effect of over 35% in size; also: potency is read from the fitted curve at half-maximal effect). The procedure, abridged: as §1
A short description of assay [6]: BET inhibitor-based combinations targeting novel dependencies in MECOM-rearranged (r) AML: AML-194 cell line (AID 2202237; also: nearly all actives have a fitted effect of over 40% in size; also: potency is read from the fitted curve at half-maximal effect). The procedure, abridged:
as §1

The nature of assay [7]: BET inhibitor-based combinations targeting novel dependencies in MECOM-rearranged (r) AML: OCI-AML3 cell line (AID 2202232). Also: nearly all actives have a fitted effect of over 35% in size. Also: potency is read from the fitted curve at half-maximal effect. As to conditions: Potency: OCI-AML3 viability. The procedure, abridged: as §1
Assay [8] is described as follows: BET inhibitor-based combinations targeting novel dependencies in MECOM-rearranged (r) AML: HNT-34 cell line (AID 2202234). Also: nearly all actives have a fitted effect of over 35% in size. Also: potency is read from the fitted curve at half-maximal effect. The procedure, abridged: as §2
In assay [9] the target is Retinaldehyde dehydrogenase 3 (Homo sapiens) (UniProt P47895). Put plainly: qHTS for Inhibitors of the Aldehyde Dehydrogenase Family (ALDH1A3) Primary screen (AID 2061315).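 Also: plate controls were DMSO vehicle for no effect and reference inhibitor for full effect.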
Assay [10] addresses Aldehyde dehydrogenase 1A1 (Homo sapiens) (UniProt P00352). The experiment in a line: qHTS for Inhibitors of the Aldehyde Dehydrogenase Family (ALDH1A1) Confirmatory screens (AID 2061316). Also: potency is read from the fitted curve at half-maximal effect; nearly all actives have a fitted effect of over 65% in size.
In assay [11] the target is Aldehyde dehydrogenase, mitochondrial (Homo sapiens) (UniProt P05091). The experiment in a line: qHTS for Inhibitors of the Aldehyde Dehydrogenase Family (ALDH2) Validation screens (AID 2061302; active = well fitted inhibition curve with a large enough effect; title and protocol of this record describe different tests;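 also: plate controls were DMSO vehicle for no effect and maximal DPI positive control response for full effect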).
The target in assay [12] is Retinaldehyde dehydrogenase 3 (Homo sapiens) (UniProt P47895). The experiment in a line: qHTS for Inhibitors of the Aldehyde Dehydrogenase Family (ALDH1A3) Validation screen (AID 2061312). Also: % is scaled to controls: 0 for no effect and ±100 for the full control effect; nearly all actives have a fitted effect of over 45% in size.
The target in assay [13] is Cellular tumor antigen p53 (Homo sapiens) (UniProt P04637). Put plainly: Primary qHTS for small molecule compounds that upregulate eGFP-tagged delta133p53alpha (in C-terminal) cells. (AID 2060324).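 Also: 0% = DMSO wells and 100% = 57.5 µM 5-azacytidine.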 The procedure, abridged:
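Concentration-response screen: compounds titrated onto pre-induced NCI-H358 D133p53a-eGFP cells, incubated one day, fixed with 3.5% PFA. Per-cell GFP peak intensity was gated, then normalized against intraplate controls.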

Chain of Cellular tumor antigen p53 (Homo sapiens) (P04637 whole entry, looked up): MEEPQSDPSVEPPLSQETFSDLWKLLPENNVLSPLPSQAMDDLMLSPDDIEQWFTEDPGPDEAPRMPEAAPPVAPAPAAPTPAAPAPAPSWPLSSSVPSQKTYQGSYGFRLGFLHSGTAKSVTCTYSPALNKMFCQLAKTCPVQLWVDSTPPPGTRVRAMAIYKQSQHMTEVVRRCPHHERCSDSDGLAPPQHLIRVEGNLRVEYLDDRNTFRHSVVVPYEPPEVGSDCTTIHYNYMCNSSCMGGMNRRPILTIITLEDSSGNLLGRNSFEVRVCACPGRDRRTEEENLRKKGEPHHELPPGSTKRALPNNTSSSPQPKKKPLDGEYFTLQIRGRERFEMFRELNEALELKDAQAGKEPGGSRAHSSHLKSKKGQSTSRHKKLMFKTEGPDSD

Consider `C#C[C@]1(O)C=C[C@H]2[C@@H]3CCC4=CC(=O)CC[C@@H]4[C@H]3CC[C@@]21CC`, for which the activation in [1] is 10.7%. For the same compound, the viability in [2] was 95.4%. Moreover, the Potency in assay [3] is 18600 nM (active). Also, the Potency result in assay [4] and in assay [5] was “inactive” throughout.

Turning to `CCCCCC[C@H]1C(=O)O[C@H](C)[C@H](NC(=O)c2cccc(NC=O)c2O)C(=O)O[C@@H](C)[C@@H]1OC(=O)CC(C)C`, the activation in [1] is -21.7%. In addition, the Potency in [3] was 1320 nM (active); in [5] it was 263 nM (active). The Potency result in assay [4] and in assay [6] was “inactive” each time.

With `CC1=C(O)C(=O)C=C2C1=CC=C1[C@@]2(C)CC[C@@]2(C)[C@@H]3C[C@](C)(C(=O)O)CC[C@]3(C)CC[C@]12C`, the Potency in assay [1] is 17.2 µM (active); in [7], 742 nM (active); in assay [3], 662 nM (active); in assay [8] it was 934 nM (active); in assay [4], 1050 nM (active); in assay [5], 934 nM (active). Also, the Potency in [6] is 1180 nM (active).

Turning to `C[C@]12CC[C@H]3[C@@H](CCC4=CC(=O)CC[C@@]43C)[C@H]1CC[C@H]2OC(=O)CCC1CCCC1`, in [1], the activation was 28.3%. In [2], the viability is 96.4%. Further, the Potency entry in [7], in assay [3], in assay [8], in [4] and in assay [5] was “inactive” throughout.

On to `O=C1CC[C@@]2(O)[C@H]3Cc4ccc(O)c5c4[C@@]2(CCN3CC2CC2)[C@H]1O5`, for which the activation in assay [1] is -5.99% and 2.51%. Further, the viability in [2] was 123%. The Potency entry in [7], in [4], in [5] and in assay [6] was “inactive” throughout.

With `Cc1sc2c(c1C)C(c1ccc(Cl)cc1)=N[C@@H](CC(=O)OC(C)(C)C)c1nnc(C)n1-2`, in [1], the activation was -35.4% and 15.6%. Also, the Potency is 590 nM (active) in assay [2]; 209 nM (active) in [3]; 662 nM (active) in assay [8]; 742 nM (active) in assay [4]; 662 nM (active) in [5].

For `C[C@]12CC[C@@H]3c4ccc(OC(=O)N(CCCl)CCCl)cc4CC[C@H]3[C@@H]1CC[C@@H]2OP(=O)(O)O`, the activation in assay [1] was -2.49% and -2.33%. For the same compound, the Potency result in assay [9], in [7], in assay [3], in [8] and in [4] was “inactive” in each case. Besides, the viability in [2] was 112%.

Take `CN1CN(c2ccccc2)C2(CCN(CCCC(=O)c3ccc(F)cc3)CC2)C1=O`: in assay [1], the activation was 23.7%. In assay [9], the Potency result was “inactive”. In assay [10], the Potency was 22500 nM (active).

Turning to `COCC1(CO)C(=O)C2CCN1CC2` (stereo unspecified), in [1], the activation was -22.4%. Moreover, the Potency in assay [2] is 26300 nM (active); in assay [7] it was 4680 nM (active); in assay [3] it was 10500 nM (active); in [6], 10500 nM (active).

As to `CCN1C[C@]2(OC(=O)c3ccccc3NC(C)=O)CC[C@H](OC)[C@@]34[C@H]5CC6[C@@H](OC)C[C@](O)(C(C[C@@H]23)[C@@H]14)[C@@]5(O)[C@@H]6OC`, in assay [1], the activation was 24.6%. The viability in [2] was 104%. The Potency result in assay [7], in assay [3], in assay [8] and in assay [4] was “inactive” throughout.

For the compound `Clc1ccccc1C(c1ccccc1)(c1ccccc1)n1cccn1`, the activation in assay [1] was 8.55%. Also, the viability in [2] is 90.1%. The Potency entry in assay [7], in assay [8], in assay [4] and in assay [6] was “inactive” each time.

For `O=S(=O)(CC1CS1)c1ccc(Oc2ccccc2)cc1` (stereo unspecified), the activation in assay [1] is -10.4%. The Potency in assay [8] was 20900 nM (active).

`Cc1ncc(OC[C@@]2(c3cccc(F)c3)C[C@H]2C(=O)Nc2ccc(F)cn2)c(C)n1`: the activation in [1] was -13.1%. In addition, the viability in assay [2] was 92.7%. For the same compound, the Potency result in assay [7], in assay [4], in [5] and in assay [6] was “inactive” each time.

`CC(C)OC(=O)c1ccnc2cc(C(OCCN3CCCCC3)c3ccccc3Cl)sc12` (stereo unspecified): the activation in assay [1] is -11.2%. In assay [9], the Potency entry was “inactive”.

Turning to `C[C@]12CC[C@@H]3[C@@H](CCC4=CC(=O)CC[C@@H]43)[C@@H]1CC[C@@H]2OC(=O)CCc1ccccc1`, the activation in assay [1] was 7.88%. The viability in assay [2] was 104%. Also, in [7], the Potency entry is “inactive”. In addition, in assay [3], the Potency was 18600 nM (active).

For the compound `C=C1[C@@]23C(=O)O[C@H](C)[C@]24O[C@@]2(C(=C)[C@]5(C=CC(=O)OC5(C)C)CC[C@]32C)[C@H](O)[C@@]1(C)OC4=O`, the activation in assay [1] is 13%. In assay [9], the Potency result is “inactive”.

Turning to `CC(C)(C)c1cc(C=C(C#N)C#N)cc(Br)c1O`, the activation in assay [1] was 19.6%. Also, the Potency is 23500 nM (active) in assay [7], 18600 nM (active) in assay [3], 16600 nM (active) in assay [8] and 18600 nM (active) in assay [5].

For `CC(C)(O)C(=O)Nc1ccc([N+](=O)[O-])c(C(F)(F)F)c1`, in assay [1], the activation was -14.4%. Further, the Potency in [3] was 16600 nM (active). Further, the Potency result in assay [4] is “inactive”.

For `C[C@@H]1CC[C@H]2[C@@H](C)C(=O)O[C@@H]3O[C@@]4(C)CC[C@@H]1[C@]32OO4`, the activation in [1] was 0%. The Potency in [7] was 1180 nM (active); in assay [8], 14800 nM (active); in [5], 5250 nM (active). In addition, the Potency entry in assay [4] and in assay [6] was “inactive” throughout.

As for `CSCC[C@@H](NC(=O)[C@@H](Cc1ccccc1)NC(=O)CNC(=O)CNC(=O)[C@@H](N)Cc1ccc(O)cc1)C(=O)O`, the activation in assay [1] is 22.9%. Also, the viability in [2] is 119%. The Potency entry in assay [7], in assay [3], in [8], in assay [5] and in assay [6] was “inactive” throughout.

Take `C[C@@H]1C[C@@H]([C@H](O)CC2CC(=O)NC(=O)C2)C(=O)[C@@H](C)C1`: the Potency in [1] was 4.37 µM (active) and 968 nM (active); in [2], 296 nM (active); in assay [4], 263 nM (active); in assay [5] it was 742 nM (active); in [6], 833 nM (active).

As to `C=CCN1CCC23c4c5ccc(O)c4O[C@H]2C(=O)CC[C@@]3(O)C1C5` (stereo partly specified), the Potency result in assay [11] and in assay [12] was “inactive” in each case.

In the case of `CN1CCc2cccc(Cl)c2CC1`, the Potency entry in [11] and in assay [12] was “inactive” each time.

For the compound `COc1ccc(C(CN(C)C)C2(O)CCCCC2)cc1` (stereo unspecified), the Potency result in assay [13], in assay [11] and in assay [12] was “inactive” in each case.

`C[C@]12CCC(=O)C(O)=C1CC[C@@H]1[C@@H]2CC[C@]2(C)C(=O)CC[C@@H]12`: the activation in assay [1] was 6.69%. The Potency result in assay [8], in assay [4] and in assay [5] was “inactive” each time.

The record behind these values is PubChem BioAssay (NCATS).
